# Records with an inconclusive call do not appear. Where a call stands in place of a potency, no number is given. Values without a mark were called inactive. Calls of active or inactive are those of the source. Calls come from the whole dose curve; as a rule, active = well fitted inhibition curve with a large enough effect; inconclusive = small, poorly fitted or top-dose-only effect; inactive = flat fitted curve, though single readings scatter.
# How the values were obtained:
# [1] = tested on: PC49; test: qHTS profiling for inhibitors of Plasmodium falciparum proliferation (AID 504749); note: potency is the fitted concentration of half-maximal effect; settings: P. falciparum in erythrocytes, SYBR Green DNA, 72 h; series mostly up to 28.7 µM
# In short: (§1)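 Readout was DNA-dye fluorescence from lysed cultures, ex 485/em 535 nm. Parasitized red cells had grown 72 h with compound; data scaled between 0.29 uM artemisinin and DMSO wells and corrected using vehicle-only plates.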
# [2] = tested on: SC27B; test: as above; settings: P. falciparum in erythrocytes, SYBR Green DNA, 72 h; series mostly up to 28.7 µM
# In short: as §1
# [3] = tested on: TAB109; test: as above; settings: P. falciparum in erythrocytes, SYBR Green DNA, 72 h; series mostly up to 28.7 µM
# In short: as §1
# [4] = tested on: TAB113; test: as above; settings: P. falciparum in erythrocytes, SYBR Green DNA, 72 h; series mostly up to 28.7 µM
# In short: as §1
# [5] = tested on: TAB165; test: as above; settings: P. falciparum in erythrocytes, SYBR Green DNA, 72 h; series mostly up to 28.7 µM
# In short: as §1
# [6] = tested on: W2; test: as above; settings: P. falciparum in erythrocytes, SYBR Green DNA, 72 h; series mostly up to 28.7 µM
# In short: as §1
# [7] = tested on: CRL-7250; test: Cytotoxic Profiling of Annotated Libraries Using Quantitative High-Throughput Screening (AID 1296008); settings: Five cell lines viability, CellTiter-Glo ATP luminescence, 48-72 h; hits give low values
# In short: (§2)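 Cells exposed to compounds for 48 or 72 hr at 37 degrees Celsius. Viability read as ATP-coupled luminescence with CellTiter-Glo after 10 min at room temperature.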
# [8] = tested on: HEK293; test: as above; settings: Five cell lines viability, CellTiter-Glo ATP luminescence, 48-72 h; hits give low values
# In short: as §2
# [9] = tested on: HaCat; test: as above; settings: Five cell lines viability, CellTiter-Glo ATP luminescence, 48-72 h; hits give low values
# In short: as §2
# [10] = tested on: KB-3-1; test: as above; settings: Five cell lines viability, CellTiter-Glo ATP luminescence, 48-72 h, hits give low values
# In short: as §2
# [11] = tested on: NIH3T3; test: as above; settings: Five cell lines viability, CellTiter-Glo ATP luminescence, 48-72 h; hits give low values
# In short: as §2
# [12] = tested on: HEK293T; test: qHTS assay to identify novel small-molecules to repurpose for Merkel cell carcinoma treatment (AID 1296009); settings: MCC and control cell lines, CellTiter-Glo viability, 72 h; at 44.8 µM (top of the series) unless noted
# In short: (§3)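 Cells were incubated with compound for 72 hr at 37 degree celsius before CellTiter-Glo addition. Luminescence was normalized with no-cell wells as full cytotoxicity and DMSO as baseline.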
# [13] = tested on: MCC-13; test: as above; settings: MCC and control cell lines, CellTiter-Glo viability, 72 h; series mostly up to 46 µM
# In short: as §3
# [14] = tested on: MCC-26; test: as above; settings: MCC and control cell lines, CellTiter-Glo viability, 72 h; series mostly up to 46 µM
# In short: as §3
# [15] = tested on: MKL-1; test: as above; settings: MCC and control cell lines, CellTiter-Glo viability, 72 h; series mostly up to 46 µM
# In short: as §3
# [16] = tested on: UISO; test: as above; settings: MCC and control cell lines, CellTiter-Glo viability, 72 h; series mostly up to 46 µM
# In short: as §3
# [17] = tested on: WaGa; test: as above; settings: MCC and control cell lines, CellTiter-Glo viability, 72 h; series mostly up to 46 µM
# In short: as §3
# [18] = tested on: MKL-2; test: as above; settings: MCC and control cell lines, CellTiter-Glo viability, 72 h; series mostly up to 46 µM
# In short: as §3
# [19] = tested on: NIH3T3; test: as above; settings: MCC and control cell lines, CellTiter-Glo viability, 72 h; at 44.8 µM (top of the series) unless noted
# In short: as §3
# Note: nearly all actives have a fitted effect of over 60% in size.
smiles,measurement,setting,value
COc1ccc(O)cc1,Potency,[1],inactive
same,Potency,[2],inactive
same,Potency,[3],inactive
same,Potency,[4],inactive
same,Potency,[5],inactive
same,Potency,[6],inactive
same,max response,[7],-3.8%
same,outcome,[8],inactive
same,max response,[9],-9.9%
same,max response,[10],-0.988%
same,max response,[11],-13.1%
same,outcome,[12],inactive
same,outcome,[13],inactive
same,outcome,[14],inactive
same,outcome,[15],inactive
same,outcome,[16],inactive
same,outcome,[17],inactive
OC[C@@H](O)[C@@H](O)[C@H](O)[C@H](O)CO,Potency,[1],inactive
same,Potency,[2],inactive
same,Potency,[3],inactive
same,Potency,[4],inactive
same,Potency,[5],inactive
same,Potency,[6],inactive
same,max response,[7],-5.84%
same,outcome,[8],inactive
same,max response,[9],0.927%
same,max response,[10],5.16%
same,max response,[11],-8.98%
same,outcome,[12],inactive
same,outcome,[13],inactive
same,outcome,[14],inactive
same,outcome,[15],inactive
same,outcome,[18],inactive
same,outcome,[16],inactive
same,outcome,[17],inactive
Nc1ccc(S(=O)(=O)c2ccc(N)cc2)cc1,Potency,[1],inactive
same,Potency,[2],inactive
same,Potency,[3],inactive
same,Potency,[4],inactive
same,Potency,[5],inactive
same,Potency,[6],inactive
same,max response,[7],2.75%
same,outcome,[8],inactive
same,max response,[9],2.48%
same,max response,[10],-3.79%
same,max response,[11],3.17%
same,outcome,[12],inactive
same,outcome,[13],inactive
same,outcome,[14],inactive
same,outcome,[15],inactive
same,outcome,[18],inactive
same,outcome,[16],inactive
same,outcome,[17],inactive
CCCCCCCCCCOc1cc2c(=O)c(C(=O)OCC)c[nH]c2cc1OCC,Potency,[1],7.9 nM (active)
same,Potency,[2],2.5 nM (active)
same,Potency,[3],2.5 nM (active)
same,Potency,[4],2.8 nM (active)
same,Potency,[5],1.3 nM (active)
same,Potency,[6],1.7 nM (active)
same,outcome,[7],inactive
same,outcome,[8],inactive
same,max response,[9],-5.57%
same,max response,[10],7.91%
same,max response,[11],-1.43%
same,outcome,[12],inactive [at 4.96 µM]
same,"activity change, negative = cytotoxicity",[13],9.19% [at 4.84 µM]
same,"activity change, negative = cytotoxicity",[14],-1.97% [at 4.84 µM]
same,"activity change, negative = cytotoxicity",[15],-4.83% [at 4.84 µM]
same,"activity change, negative = cytotoxicity",[18],10.7% [at 4.84 µM]
same,"activity change, negative = cytotoxicity",[16],13.6% [at 4.84 µM]
same,"activity change, negative = cytotoxicity",[17],-1.72% [at 4.84 µM]
CC(=O)N(CC(O)CO)c1c(I)c(C(=O)NCC(O)CO)c(I)c(C(=O)NCC(O)CO)c1I (centres undefined),Potency,[1],inactive
same,Potency,[2],inactive
same,Potency,[3],inactive
same,outcome,[7],inactive
same,max response,[8],1.45%
same,max response,[9],3.3%
same,max response,[10],-10.7%
same,outcome,[11],inactive
same,outcome,[13],inactive
same,outcome,[14],inactive
same,outcome,[15],inactive
same,outcome,[18],inactive
same,outcome,[19],inactive
same,outcome,[16],inactive
same,outcome,[17],inactive
C=CCN1C[C@H](C(=O)N(CCCN(C)C)C(=O)NCC)C[C@@H]2c3cccc4[nH]cc(c34)C[C@H]21,outcome,[7],inactive
same,max response,[8],1.65%
same,max response,[9],-1.25%
same,max response,[10],6.36%
same,outcome,[11],inactive
same,outcome,[13],inactive
same,outcome,[14],inactive
same,outcome,[15],inactive
same,outcome,[18],inactive
same,outcome,[19],inactive
same,outcome,[16],inactive
same,outcome,[17],inactive
CC(=O)Nc1ccc(C(=O)O)cc1,Potency,[1],inactive
same,Potency,[2],inactive
same,Potency,[3],inactive
same,Potency,[4],inactive
same,Potency,[5],inactive
same,Potency,[6],inactive
same,max response,[7],-0.409%
same,outcome,[8],inactive
same,max response,[9],3.25%
same,max response,[10],-6.78%
same,max response,[11],-2.27%
same,outcome,[12],inactive
same,outcome,[13],inactive
same,outcome,[14],inactive
same,outcome,[15],inactive
same,outcome,[18],inactive
same,outcome,[16],inactive
same,outcome,[17],inactive
O=C(O)C(S)C(S)C(=O)O (centres undefined),max response,[7],-6.2%
same,max response,[8],-7.93%
same,max response,[9],3.59%
same,max response,[10],-23%
same,outcome,[11],inactive
same,outcome,[13],inactive
same,outcome,[14],inactive
same,outcome,[15],inactive
same,outcome,[18],inactive
same,outcome,[19],inactive
same,outcome,[16],inactive
same,outcome,[17],inactive
CNCc1ccccc1,Potency,[1],inactive
same,Potency,[2],inactive
same,Potency,[3],inactive
same,Potency,[4],inactive
same,Potency,[5],inactive
same,Potency,[6],inactive
same,max response,[7],4.71%
same,outcome,[8],inactive
same,max response,[9],-18.5%
same,max response,[10],-4.93%
same,max response,[11],1.15%
same,outcome,[12],inactive
same,outcome,[13],inactive
same,outcome,[14],inactive
same,outcome,[15],inactive
same,outcome,[18],inactive
same,outcome,[16],inactive
same,outcome,[17],inactive
CC(=O)N1C[C@H](O)C[C@H]1C(=O)O,outcome,[7],inactive
same,max response,[8],1.84%
same,max response,[9],4.9%
same,max response,[10],8.51%
same,outcome,[11],inactive
same,outcome,[13],inactive
same,outcome,[14],inactive
same,outcome,[15],inactive
same,outcome,[18],inactive
same,outcome,[19],inactive
same,outcome,[16],inactive
same,outcome,[17],inactive
CC1(C)[C@@H](OC(=O)CCC(=O)O)CC[C@]2(C)[C@H]3C(=O)C=C4[C@@H]5C[C@@](C)(C(=O)O)CC[C@]5(C)CC[C@@]4(C)[C@]3(C)CC[C@@H]12,max response,[7],-5.85%
same,max response,[8],-0.807%
same,max response,[9],2.22%
same,max response,[10],-3.96%
same,outcome,[11],inactive
same,outcome,[13],inactive
same,outcome,[14],inactive
same,outcome,[15],inactive
same,outcome,[18],inactive
same,outcome,[19],inactive
same,outcome,[16],inactive
same,outcome,[17],inactive
CC(=O)N(CC(O)CN(C(C)=O)c1c(I)c(C(=O)NCC(O)CO)c(I)c(C(=O)NCC(O)CO)c1I)c1c(I)c(C(=O)NCC(O)CO)c(I)c(C(=O)NCC(O)CO)c1I (centres undefined),max response,[7],-0.159%
same,max response,[8],-0.57%
same,max response,[9],-14.3%
same,max response,[10],0.0705%
same,outcome,[11],inactive
same,outcome,[13],inactive
same,outcome,[14],inactive
same,outcome,[15],inactive
same,outcome,[18],inactive
same,outcome,[19],inactive
same,outcome,[16],inactive
same,outcome,[17],inactive
Cc1ccccc1N=Nc1ccc(N=Nc2c(O)ccc3ccccc23)c(C)c1,Potency,[1],inactive
same,Potency,[2],inactive
same,Potency,[3],inactive
same,Potency,[4],inactive
same,Potency,[5],inactive
same,Potency,[6],inactive
same,max response,[7],-16.7%
same,outcome,[8],inactive
same,max response,[9],0.728%
same,max response,[10],9.66%
same,max response,[11],0.522%
same,outcome,[12],inactive
same,outcome,[13],inactive
same,outcome,[14],inactive
same,outcome,[15],inactive
same,outcome,[18],inactive
same,outcome,[17],inactive

# Source: PubChem BioAssay (NCATS)
